Results from the supplement of paper PMC8728848.
The entries come from a sample that favours the strongest signals as a whole.

How the values were obtained:
Assay in all cases: glycan array binding signal (z-score within array); higher = stronger binding
Settings in all cases: glycan notation: IUPAC condensed, linker removed
[1] = target: GlcNAc(b1-3)Gal(b1-4)GlcNAc(b1-3)Gal(b1-4)GlcNAc(b1-3)Gal(b1-4)GlcNAc(b1-2)Man(a1-3)[GlcNAc(b1-3)Gal(b1-4)GlcNAc(b1-3)Gal(b1-4)GlcNAc(b1-3)Gal(b1-4)GlcNAc(b1-2)Man(a1-6)]Man(b1-4)GlcNAc(b1-4)[Fuc(a1-6)]GlcNAc
How it was run: (§1)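 Glycan array data were curated from 3228 arrays in the Consortium for Functional Glycomics database and kept only where the protein sequence was available. Glycan names were converted to IUPAC-condensed notation, and columns mapping to the same glycan were averaged. The binding signal is a within-array Z-score, averaged across arrays of the same protein sequence at different concentrations or buffers and across linkers. Negative Z-scores can be read as non-binding.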

[2] = target: GlcNAc(b1-3)Gal(b1-4)GlcNAc(b1-3)Gal(b1-4)GlcNAc(b1-3)Gal(b1-4)GlcNAc(b1-3)Gal(b1-4)GlcNAc(b1-2)Man(a1-3)[GlcNAc(b1-3)Gal(b1-4)GlcNAc(b1-3)Gal(b1-4)GlcNAc(b1-3)Gal(b1-4)GlcNAc(b1-3)Gal(b1-4)GlcNAc(b1-2)Man(a1-6)]Man(b1-4)GlcNAc(b1-4)GlcNAc
How it was run: as §1

[3] = target: GlcNAc(b1-3)Gal(b1-4)GlcNAc(b1-3)Gal(b1-4)GlcNAc(b1-3)GalNAc
How it was run: as §1

[4] = target: Man(a1-2)Man(a1-2)Man(a1-6)[Man(a1-3)]Man
How it was run: as §1

Man(a1-2)Man(a1-3)Man = target: Man(a1-2)Man(a1-3)Man
How it was run: as §1

[5] = target: Man(a1-2)Man(a1-3)[Man(a1-2)Man(a1-6)]Man
How it was run: as §1

[6] = target: Man(a1-2)Man(a1-3)[Man(a1-2)Man(a1-6)]Man(a1-6)[Man(a1-2)Man(a1-2)Man(a1-3)]Man
How it was run: as §1

[7] = target: Man(a1-2)Man(a1-3)[Man(a1-2)Man(a1-6)]Man(a1-6)[Man(a1-2)Man(a1-2)Man(a1-3)]Man(b1-4)GlcNAc(b1-4)GlcNAc
How it was run: as §1

[8] = target: Man(a1-2)Man(a1-3)[Man(a1-6)]Man(a1-6)[Man(a1-2)Man(a1-3)]Man(b1-4)GlcNAc(b1-4)GlcNAc
How it was run: as §1

[9] = target: Man(a1-2)Man(a1-6)[Man(a1-3)]Man(a1-6)[Man(a1-2)Man(a1-2)Man(a1-3)]Man
How it was run: as §1

[10] = target: Man(a1-2)Man(a1-6)[Man(a1-3)]Man(a1-6)[Man(a1-2)Man(a1-2)Man(a1-3)]Man(b1-4)GlcNAc(b1-4)GlcNAc
How it was run: as §1

[11] = target: Man(a1-3)[Man(a1-6)]Man(a1-6)[Man(a1-2)Man(a1-3)]Man(b1-4)GlcNAc(b1-4)GlcNAc
How it was run: as §1

[12] = target: Man(a1-3)[Man(a1-6)]Man(b1-4)GlcNAc(b1-4)GlcNAc
How it was run: as §1

[13] = target: Man(a1-3)[Man(a1-6)]Man(b1-4)GlcNAc(b1-4)[Fuc(a1-6)]GlcNAc
How it was run: as §1

[14] = target: Neu5Ac(a2-3)Gal(b1-3)GalNAc6S
How it was run: as §1

[15] = target: Neu5Ac(a2-3)Gal(b1-3)GlcNAc(b1-6)GalNAc
How it was run: as §1

[16] = target: Neu5Ac(a2-3)Gal(b1-3)[GlcNAc(b1-6)]GalNAc
How it was run: as §1

[17] = target: Neu5Ac(a2-3)Gal(b1-3)]Neu5Ac(a2-3)Gal(b1-4)]GlcNAc
How it was run: as §1

[18] = target: Neu5Ac(a2-3)Gal(b1-4)GlcNAc(b1-2)[Neu5Ac(a2-3)Gal(b1-4)GlcNAc(b1-4)]Man(a1-3)[GlcNAc(b1-4)][Neu5Ac(a2-3)Gal(b1-4)GlcNAc(b1-4)Man(a1-6)]Man(b1-4)GlcNAc(b1-4)GlcNAc
How it was run: as §1

[19] = target: Neu5Ac(a2-3)Gal(b1-4)GlcNAc(b1-3)Gal(b1-4)GlcNAc(b1-2)Man(a1-3)[Neu5Ac(a2-3)Gal(b1-4)GlcNAc(b1-3)Gal(b1-4)GlcNAc(b1-2)Man(a1-6)]Man(b1-4)GlcNAc(b1-4)GlcNAc
How it was run: as §1

[20] = target: Neu5Ac(a2-3)[GalNAc(b1-4)]Gal(b1-4)Glc
How it was run: as §1

[21] = target: Neu5Ac(a2-3)[GalNAc(b1-4)]Gal(b1-4)GlcNAc
How it was run: as §1

[22] = target: Neu5Ac(a2-6)Gal(b1-4)GlcNAc(b1-2)Man(a1-6)[Man(a1-3)]Man(b1-4)GlcNAc(b1-4)GlcNAc
How it was run: as §1

[23] = target: Neu5Ac(a2-6)Gal(b1-4)GlcNAc(b1-3)Gal(b1-4)GlcNAc
How it was run: as §1

[24] = target: Neu5Ac(a2-6)Gal(b1-4)GlcNAc(b1-3)Gal(b1-4)GlcNAc(b1-3)GalNAc
How it was run: as §1

[25] = target: Neu5Ac(a2-6)Gal(b1-4)GlcNAc(b1-3)Gal(b1-4)GlcNAc(b1-3)[Neu5Ac(a2-6)Gal(b1-4)GlcNAc(b1-3)Gal(b1-4)GlcNAc(b1-6)]GalNAc
How it was run: as §1

Neu5Ac(a2-6)GalNAc = target: Neu5Ac(a2-6)GalNAc
How it was run: as §1

[26] = target: Neu5Ac(a2-6)GalNAc(b1-4)GlcNAc
How it was run: as §1

[27] = target: Neu5Ac(a2-8)Neu5Ac(a2-3)Gal(b1-3)GalNAc(b1-4)[Neu5Ac(a2-3)]Gal(b1-4)Glc
How it was run: as §1

[28] = target: Neu5Ac(a2-8)Neu5Ac(a2-8)Neu5Ac(a2-3)Gal(b1-4)Glc
How it was run: as §1

Neu5Gc(a2-3)Gal(b1-4)Glc = target: Neu5Gc(a2-3)Gal(b1-4)Glc
How it was run: as §1

B1: Banana lectin (Musa acuminata) (protein)
chain: MNGAIKVGAWGGNGGSAFDMGPAYRIISVKIFSGDVVDGVDVTFTYYGKTETRHYGGSGGTPHEIVLQEGEYLVGMAGEVANYHGAVVLGKLGFSTNKKAYGPFGNTGGTPFSLPIAAGKISGFFGRGGKFLDAIGVYLEPLEHHHHHH
- glycan array binding signal (z-score) [1]: -0.122
- glycan array binding signal (z-score) [2]: -0.165
- glycan array binding signal (z-score) [3]: -0.184
- glycan array binding signal (z-score) [4]: 6.19
- glycan array binding signal (z-score) (Man(a1-2)Man(a1-3)Man): 2.25
- glycan array binding signal (z-score) [5]: 4.51
- glycan array binding signal (z-score) [6]: 5.96
- glycan array binding signal (z-score) [7]: 2.62
- glycan array binding signal (z-score) [8]: 8.11
- glycan array binding signal (z-score) [9]: 3.34
- glycan array binding signal (z-score) [10]: 6.29
- glycan array binding signal (z-score) [11]: 13.1
- glycan array binding signal (z-score) [12]: 4.01
- glycan array binding signal (z-score) [13]: 2.88
- glycan array binding signal (z-score) [14]: -0.237
- glycan array binding signal (z-score) [15]: -0.288
- glycan array binding signal (z-score) [16]: -0.214
- glycan array binding signal (z-score) [17]: -0.223
- glycan array binding signal (z-score) [18]: -0.225
- glycan array binding signal (z-score) [19]: -0.167
- glycan array binding signal (z-score) [20]: -0.132
- glycan array binding signal (z-score) [21]: -0.169
- glycan array binding signal (z-score) [22]: 3.56
- glycan array binding signal (z-score) [23]: -0.226
- glycan array binding signal (z-score) [24]: -0.223
- glycan array binding signal (z-score) [25]: -0.161
- glycan array binding signal (z-score) (Neu5Ac(a2-6)GalNAc): -0.204
- glycan array binding signal (z-score) [26]: -0.221
- glycan array binding signal (z-score) [27]: -0.192
- glycan array binding signal (z-score) [28]: -0.139
- glycan array binding signal (z-score) (Neu5Gc(a2-3)Gal(b1-4)Glc): -0.209
